Measured values reported in PubChem BioAssay AID1159580 (chemical genetic matrix, 2015).
Out of some 5,500 compounds screened, about 2,000 (36%) were called active. Roughly 18% stayed inconclusive and do not appear here. This is one part of the list. Values without a mark were called inactive. Cut-off read from the data, not from the text of the source: active = normalized growth mostly below about 0.91 (no sharp cut-off); inconclusive = no clear call, values can overlap the other calls; inactive = mostly above about 0.92.

Assay: chemical genetic growth profiling, strain panel (AID 1159580);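 note: tested at 20 µM; growth read once vehicle control cultures reached saturation at 30 °C; 1 = growth at the plate median or of vehicle wells; lower values mean less growth of the strain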
Details: S. cerevisiae deletion strains, growth OD

SMILES: O=C(O)c1cc(=O)c(O)c2c(O)c(O)c(O)cc2c1
- normalized growth (locus YAL021C, strain ccr4, hits give low values): 0.0892 (active)
- normalized growth (locus YAL026C, strain drs2, hits give low values): 0.216 (active)
- normalized growth (locus YAL030W, strain snc1, hits give low values): 0.757 (active)
- normalized growth (locus YBL061C, strain skt5, hits give low values): 0.639 (active)
- normalized growth (locus YBR009C, strain hhf1, hits give low values): 0.694 (active)
- normalized growth (locus YBR023C, strain chs3, hits give low values): 0.549 (active)
- normalized growth (locus YBR171W, strain sec66, hits give low values): 0.812 (active)
- normalized growth (locus YBR231C, strain swc5, hits give low values): 0.483 (active)
- normalized growth (locus YBR279W, strain paf1, hits give low values): 0.754 (active)
- normalized growth (locus YCL011C, strain gbp2, hits give low values): 0.72 (active)
- normalized growth (locus YCL016C, strain dcc1, hits give low values): 0.809 (active)
- normalized growth (locus YCL061C, strain MRC1, hits give low values): 0.651 (active)
- normalized growth (locus YCL069W, strain vba3, hits give low values): 0.69 (active)
- normalized growth (locus YCR088W, strain abp1, hits give low values): 0.707 (active)
- normalized growth (locus YDL005C, strain med2, hits give low values): 0.953
- normalized growth (locus YDL040C, strain nat1, hits give low values): 0.906 (active)
- normalized growth (locus YDR001C, strain nth1, hits give low values): 0.846 (active)
- normalized growth (locus YDR069C, strain doa4, hits give low values): 0.161 (active)
- normalized growth (locus YDR137W, strain rgp1, hits give low values): 0.142 (active)
- normalized growth (locus YDR159W, strain sac3, hits give low values): 0.134 (active)
- normalized growth (locus YDR195W, strain ref2): 0.481 (active)
- normalized growth (locus YDR297W, strain sur2, hits give low values): 0.729 (active)
- normalized growth (locus YDR334W, strain swr1, hits give low values): 0.353 (active)
- normalized growth (locus YDR335W, strain msn5, hits give low values): 0.128 (active)
- normalized growth (locus YDR392W, strain spt3, hits give low values): 0.708 (active)
- normalized growth (locus YEL003W, strain gim4, hits give low values): 0.511 (active)
- normalized growth (locus YEL037C, strain rad23, hits give low values): 0.552 (active)
- normalized growth (locus YEL061C, strain CIN8 (second series), hits give low values): 0.756 (active)
- normalized growth (locus YER015W, strain faa2, hits give low values): 0.488 (active)
- normalized growth (locus YER016W, strain bim1, hits give low values): 0.84 (active)
- normalized growth (locus YER111C, strain swi4, hits give low values): 0.14 (active)
- normalized growth (locus YER155C, strain BEM2 (second series), hits give low values): 0.432 (active)
- normalized growth (locus YFR010W, strain ubp6, hits give low values): 0.374 (active)
- normalized growth (locus YGL167C, strain pmr1, hits give low values): 0.558 (active)
- normalized growth (locus YGL173C, strain kem1, hits give low values): 0.352 (active)
- normalized growth (locus YGL227W, strain vid30, hits give low values): 0.944
- normalized growth (locus YGL240W, strain doc1, hits give low values): 0.869 (active)
- normalized growth (locus YGL253W, strain hxk2, hits give low values): 0.545 (active)
- normalized growth (locus YHR013C, strain ard1, hits give low values): 0.546 (active)
- normalized growth (locus YHR027C, strain rpn1, hits give low values): 0.422 (active)
- normalized growth (locus YHR030C, strain SLT2, hits give low values): 0.581 (active)
- normalized growth (locus YHR079C, strain IRE1, hits give low values): 0.546 (active)
- normalized growth (locus YHR142W, strain chs7, hits give low values): 0.363 (active)
- normalized growth (locus YJL092W, strain hpr5, hits give low values): 0.728 (active)
- normalized growth (locus YJL095W, strain BCK1 (second series), hits give low values): 0.604 (active)
- normalized growth (locus YJL095W, strain BCK1, hits give low values): 0.575 (active)
- normalized growth (locus YJL115W, strain asf1, hits give low values): 0.771 (active)
- normalized growth (locus YJL129C, strain trk1, hits give low values): 0.235 (active)
- normalized growth (locus YJL154C, strain vps35, hits give low values): 0.768 (active)
- normalized growth (locus YJL164C, strain tpk1, hits give low values): 0.666 (active)
- normalized growth (locus YJL166W, strain qcr8, hits give low values): 0.743 (active)
- normalized growth (locus YJL187C, strain SWE1, hits give low values): 0.737 (active)
- normalized growth (locus YJR066W, strain TOR1, hits give low values): 0.312 (active)
- normalized growth (locus YKL160W, strain elf1, hits give low values): 0.777 (active)
- normalized growth (locus YKR026C, strain gcn3, hits give low values): 0.854 (active)
- normalized growth (locus YKR091W, strain srl3, hits give low values): 0.934
- normalized growth (locus YLL001W, strain dnm1, hits give low values): 0.548 (active)
- normalized growth (locus YLL026W, hits give low values): 0.804 (active)
- normalized growth (locus YLL041C, strain sdh2, hits give low values): 0.897 (active)
- normalized growth (locus YLR027C, strain aat2, hits give low values): 0.718 (active)
- normalized growth (locus YLR113W, strain HOG1, hits give low values): 0.525 (active)
- normalized growth (locus YLR221C, strain rsa3, hits give low values): 0.685 (active)
- normalized growth (locus YLR258W, strain gsy2, hits give low values): 0.787 (active)
- normalized growth (locus YLR262C, strain YPT6 (second series), hits give low values): 0.483 (active)
- normalized growth (locus YLR320W, strain mms22, hits give low values): 0.56 (active)
- normalized growth (locus YLR342W, strain FKS1, hits give low values): 0.538 (active)
- normalized growth (locus YLR357W, strain rsc2, hits give low values): 0.593 (active)
- normalized growth (locus YLR370C, strain arc18, hits give low values): 0.347 (active)
- normalized growth (locus YLR384C, strain iki3, hits give low values): 0.642 (active)
- normalized growth (locus YML120C, strain ndi1, hits give low values): 0.193 (active)
- normalized growth (locus YMR058W, strain fet3, hits give low values): 0.275 (active)
- normalized growth (locus YMR125W, strain sto1, hits give low values): 0.89
- normalized growth (locus YMR129W, hits give low values): 0.815 (active)
- normalized growth (locus YMR205C, strain PFK2, hits give low values): 0.547 (active)
- normalized growth (locus YMR231W, strain pep5, hits give low values): 0.169 (active)
- normalized growth (locus YNL071W, strain lat1, hits give low values): 0.873 (active)
- normalized growth (locus YNL183C, strain NPR1, hits give low values): 0.243 (active)
- normalized growth (locus YNL209W, strain ssb2, hits give low values): 0.273 (active)
- normalized growth (locus YNL248C, strain rpa49, hits give low values): 0.725 (active)
- normalized growth (locus YNL322C, strain KRE1 (second series), hits give low values): 0.208 (active)
- normalized growth (locus YNR049C, strain mso1, hits give low values): 0.79 (active)
- normalized growth (locus YOR001W, strain rrp6, hits give low values): 0.544 (active)
- normalized growth (locus YOR070C, strain gyp1, hits give low values): 0.849 (active)
- normalized growth (locus YOR080W, strain dia2, hits give low values): 0.387 (active)
- normalized growth (locus YOR083W, strain WHI5, hits give low values): 0.645 (active)
- normalized growth (locus YOR106W, strain vam3, hits give low values): 0.295 (active)
- normalized growth (locus YOR231W, strain MKK1, hits give low values): 0.615 (active)
- normalized growth (locus YOR265W, strain rbl2, hits give low values): 0.771 (active)
- normalized growth (locus YOR270C, strain vph1, hits give low values): 0.198 (active)
- normalized growth (locus YOR290C, strain snf2, hits give low values): 0.0962 (active)
- normalized growth (locus YPL051W, strain arl3, hits give low values): 0.465 (active)
- normalized growth (locus YPL078C, strain atp4, hits give low values): 0.124 (active)
- normalized growth (locus YPL106C, strain sse1, hits give low values): 0.723 (active)
- normalized growth (locus YPL240C, strain hsp82, hits give low values): 0.872 (active)
- normalized growth (locus YPL256C, strain CLN2, hits give low values): 0.567 (active)
